Most compounds without a hit are left out; they make up all but 3.1% or so of the library.
PAFAH2 inh – inhibitors of human PAFAH2 | actives 0.99% (n = 340,000) | recombinant PAFAH2, FP-rhodamine activity probe, fluorescence polarization | Q99487 | AID 492956 | inhibition, % at 3.39 µM;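 active = inhibition above the mean over all tested compounds plus 3 SD, cut at about 30% in these data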;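 note: inhibitors block probe labeling of enzyme so polarization drops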
Rin1-Abl PPI inh – human Rin1-Abl interaction inhibition | AID 588664 | P00519+Q13671 | TR-FRET Rin1/Abl binding, biochemical | inhibition, % at 7.35 µM | actives 0.4% (n = 360,000); in the data active = inhibition above about 5%, passing the limit was not always enough
E coli Lon inh – E. coli protease La inhibition | actives 0.42% (n = 360,000) | P0A9M0 | AID 602123 | purified E. coli Lon protease, fluorescence polarization | inhibition, % at 7.94 µM; in the data active = inhibition above about 13%, passing the limit was not always enough
pPAFAH inh – inhibitors of human plasma PAF acetylhydrolase (pPAFAH); Q13093; recombinant pPAFAH, FP-rhodamine probe fluorescence polarization; inhibition, % at 3.39 µM; actives 1.5% (n = 330,000);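 active = inhibition above the mean inhibition across the screen plus 3 SD, cut at about 25% in these data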;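 note: inhibitors block binding of the rhodamine activity-based probe so polarization drops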
PAFAH1B2 FP inh – PAFAH1B2 (human) inhibition; P68402; recombinant PAFAH1B2, FP-rhodamine activity probe, fluorescence polarization; inhibition, % at 3.39 µM; actives 1.2% (n = 340,000);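 active = inhibition above the mean of all tested compounds plus 3 SD, cut at about 24% in these data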
Target sequence (P68402 whole entry, looked up): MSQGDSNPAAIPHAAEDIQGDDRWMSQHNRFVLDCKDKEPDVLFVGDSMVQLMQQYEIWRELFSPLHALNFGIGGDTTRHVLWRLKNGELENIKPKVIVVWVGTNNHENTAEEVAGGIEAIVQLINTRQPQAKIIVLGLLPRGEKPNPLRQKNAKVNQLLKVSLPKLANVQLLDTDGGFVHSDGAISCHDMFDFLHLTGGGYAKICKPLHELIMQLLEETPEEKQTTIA
PAFAH1B3 FP inh – blocks human PAF acetylhydrolase 1B catalytic subunit 3; Q15102; inhibition, % at 3.39 µM; AID 492972; recombinant PAFAH1B3, FP-rhodamine probe, fluorescence polarization; actives 0.28% (n = 340,000);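 active = inhibition above the screen-wide average of all tested compounds plus 3 SD, cut at about 25% in these data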
Target sequence (Q15102 whole entry, looked up): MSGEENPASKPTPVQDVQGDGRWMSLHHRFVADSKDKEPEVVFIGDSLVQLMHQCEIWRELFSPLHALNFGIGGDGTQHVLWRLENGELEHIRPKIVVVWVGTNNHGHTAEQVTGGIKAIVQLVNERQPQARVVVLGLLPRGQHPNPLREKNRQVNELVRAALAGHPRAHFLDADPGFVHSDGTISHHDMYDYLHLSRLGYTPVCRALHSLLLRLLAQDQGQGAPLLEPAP
pPAFAH FP conf – confirmation of human plasma PAF acetylhydrolase (pPAFAH) inhibitors; shares compounds with pPAFAH inh; recombinant pPAFAH, FP-Rh probe fluorescence polarization; inhibition, % at 3.39 µM; actives 72% (n = 2,300); AID 463230;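 active = mean inhibition of the triplicate above the hit cutoff set for the earlier primary screen, cut at about 25% in these data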
Large screens that a line does not name were inactive (follow-up assays come after a bar, where shown).

O=C(COC(=O)c1ccc2[nH]c3c(c2c1)CCCC3)Nc1ccccc1	PAFAH2 inh 77, pPAFAH inh 43 | pPAFAH FP conf 41
O=C(COC(=O)c1cccc(S(=O)(=O)N2CCCC2)c1)Nc1cccc(Br)c1	none (no result: PAFAH2 inh, pPAFAH inh, PAFAH1B2 FP inh, PAFAH1B3 FP inh)
CC(OC(=O)c1ccccn1)C(=O)Nc1ccc2c(c1)OCCO2 (stereo unspecified)	pPAFAH inh 47.8 | pPAFAH FP conf inactive
CN(C)/C=C/C(=O)c1ccc(Cl)cc1	none
OCCOCCNc1ncnc2c1c(-c1ccccc1)cn2-c1ccccc1	pPAFAH inh 34.6 | pPAFAH FP conf inactive
Oc1ccccc1-c1nc2c3ccccc3c3ccccc3c2[nH]1	PAFAH2 inh 59.5, pPAFAH inh 45.4, PAFAH1B2 FP inh 26.9, PAFAH1B3 FP inh 43.0 | pPAFAH FP conf 27.3
CCCCOc1ccc(Nc2cc(Cl)ccc2C(=O)O)cn1	pPAFAH inh 56.6 | pPAFAH FP conf 40.6
Cc1oc(-c2ccc(Cl)cc2)cc1-c1nn2c(-c3ccoc3C)nnc2s1	pPAFAH inh 53.2 | pPAFAH FP conf 43.4
O=C(CNC(c1ccccc1)c1ccccc1)Nc1c(F)cccc1F	pPAFAH inh 89.2 | pPAFAH FP conf inactive
Clc1cc(Cl)c(OCCCCn2cncn2)c(Cl)c1	none
Cc1cc(-c2nnc(SCC(=O)Nc3nc(-c4ccc(Cl)cc4)cs3)o2)no1	pPAFAH inh 41.6 | pPAFAH FP conf inactive
CN1/C(=C\C=C2/C(=O)Oc3ccccc3C2=O)C(C)(C)c2ccccc21	pPAFAH inh 35 (no result: PAFAH2 inh, Rin1-Abl PPI inh, E coli Lon inh, PAFAH1B2 FP inh, PAFAH1B3 FP inh) | pPAFAH FP conf inactive
CCOCCCNC(=O)CSc1nnc(-c2ccc(S(=O)(=O)N3CCCC3)cc2)n1C	none
Cc1cc(C(=O)O)ccc1-n1c(C)cc(C=C2C(=O)c3ccccc3C2=O)c1C	none
Cc1ccc(S(=O)(=O)N2CCOCC2)cc1C(=O)OCC(=O)c1ccc[nH]1	none
COc1ccc(C(=O)Nc2cccc(NC(=O)c3ccc(OC)c(OC)c3)n2)cc1OC	none
Cc1cccc(NC(=S)NCc2ccc3c(c2)cc(C)n3C)c1C	none
CC(C)(C)CN1CCN(Cc2cccnc2)CC1CCO (stereo unspecified)	none
CCOC(=O)c1cc(-c2ccc(F)cc2)n(CCC(=O)NC2CCN(Cc3ccccc3)CC2)c1C	pPAFAH inh 40 | pPAFAH FP conf inactive
CCOC(=O)C1CCN(Cc2ccc(OCc3ccccc3)c(OC)c2)CC1	pPAFAH inh 71.6 | pPAFAH FP conf inactive
O=C(NCc1ccccc1)c1ccc2c(=O)n(CC3CCCO3)c(=S)[nH]c2c1 (stereo unspecified)	none
CCCCNc1c(-c2cccc(-c3ccc(OC)cc3)c2)nc2cc(C)ccn12	none
CCOC(=O)C1(C)C=C(Nc2ccc(O)cc2)C(=O)N1c1ccc(O)cc1 (stereo unspecified)	pPAFAH inh 70 | pPAFAH FP conf inactive
COc1ccc2nc(NC(=O)CSc3nnc(C)n3N)sc2c1	pPAFAH inh 38 | pPAFAH FP conf inactive
CCOC(=O)c1ccc(NS(=O)(=O)c2cn(C)cn2)cc1	none
O=S(=O)(Cc1ccccc1)C(CCCc1ccccc1)S(=O)(=O)Cc1ccccc1	none (no result: pPAFAH inh)
O=C1C(Nc2ccccc2)=C/C(=N/S(=O)(=O)c2cccs2)c2ccccc21	PAFAH2 inh 49, pPAFAH inh 62, PAFAH1B2 FP inh 38, PAFAH1B3 FP inh 62 | pPAFAH FP conf 60
CC(Sc1nncs1)C(=O)Nc1ccc(S(=O)(=O)Nc2ncccn2)cc1 (stereo unspecified)	none
Cc1nnsc1C(=O)N/N=C/c1ccc2ccccc2c1O	pPAFAH inh 36.3 | pPAFAH FP conf 48.2
O=C(/C=C/c1cccs1)c1cc(Br)ccc1OC(=O)N1CCOCC1	PAFAH2 inh 84.0, pPAFAH inh 63.5 | pPAFAH FP conf 60.6
O=C(C[C@H]1C/C=C\CC[C@H](Cc2ccc(F)cc2)C(=O)O[C@H](c2ccccc2)CNC1=O)N[C@H](CO)Cc1ccccc1	pPAFAH inh 54.8 | pPAFAH FP conf inactive
Nc1nc(-c2ccccc2)c(N=Nc2ccccc2Cl)s1	pPAFAH inh 38.9 | pPAFAH FP conf 52.7
Cc1ccc(C(=O)Nc2nnc(CC(=O)N/N=C/c3ccc(O)c(O)c3)s2)cc1	pPAFAH inh 51 | pPAFAH FP conf 87
CCCNC(=O)C1(C)CCN(C(=O)C2(c3ccc(Cl)cc3)CCCC2)C1 (stereo unspecified)	none (no result: PAFAH2 inh, pPAFAH inh, PAFAH1B2 FP inh, PAFAH1B3 FP inh)
CN(CC(=O)Nc1ccc(C(N)=O)cc1)CC(=O)Nc1ccccc1Br	pPAFAH inh 58.8 | pPAFAH FP conf inactive
Cc1cccc(NS(=O)(=O)c2ccc3[nH]c(=O)cc(C(=O)OC(C)C(=O)Nc4ccc([N+](=O)[O-])cc4)c3c2)c1 (stereo unspecified)	none
Cc1cccc(Cc2cnc(N3C(=N)SC(C)C3=O)s2)c1 (stereo unspecified)	pPAFAH inh 43 | pPAFAH FP conf 33
COc1cc([N+](=O)[O-])cc(/C=N/NC(=O)C(C)Nc2cccc3ccccc23)c1O (stereo unspecified)	pPAFAH inh 39.7 | pPAFAH FP conf 58.8
C(=C\c1ccco1)/C1=NN(c2ccccc2)C(c2ccco2)C1 (stereo unspecified)	pPAFAH inh 39.6 | pPAFAH FP conf inactive
Cc1[nH]nc2c1C(c1ccc(F)cc1)C(C#N)=C(N)O2 (stereo unspecified)	none
Cc1ccc(-c2cc(C(=O)N3CCN(c4ccccc4O)CC3)c3ccccc3n2)o1	pPAFAH inh 65.5 | pPAFAH FP conf inactive
CCCN(CC(=O)Nc1ccccc1OC)C(=O)Cc1ccc2c(c1)CCC2	none
CCOC(=O)CCc1n[nH]c(=O)[nH]c1=O	none
NCCOc1ccc(C23CC4CC(CC(C4)C2)C3)cc1	none
COc1cnc(-c2ccccn2)nc1Oc1ccc(Cl)c2ccccc12	pPAFAH inh 59.9 | pPAFAH FP conf 64.2
Cc1ccc(N=Cc2cc(Cc3ccccc3Cl)cc([N+](=O)[O-])c2O)c(O)c1	pPAFAH inh 47.8 | pPAFAH FP conf 62.4

Compound activity as filed in PubChem.
